# Screening data: PubChem, National Center for Advancing Translational Sciences (NCATS)
# Most compounds without a hit are left out; they make up all but 3.8% or so of the library.
# ATXN2 expr inh = reduces ATXN2 reporter expression in HEK-293 cells | HEK-293 ATXN2-luciferase reporter, luminescence, 24 h | Potency, µM (doses to about 57 µM), hits mostly inhibitors | 0.72% of 360,000 active; also: nearly all actives have a fitted effect of over 55% in size
#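 qHTS (up to 57 uM final) was run with 24 h compound exposure of reporter cells at 37 °C. Each well was multiplexed: SteadyGlo luminescence measured ATXN2-luciferase expression after a fluorogenic Gly-Phe-AFC viability readout (25 uM final).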
# Nrf2 inh = Nrf2 pathway inhibition | 2.1% of 360,000 active | A549 ARE-Fluc reporter, luciferase luminescence, 18-24 h | Potency, µM (top dose mostly 46 µM), hits mostly inhibitors; also: nearly all actives have a fitted effect of over 60% in size
#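 Quantitative HTS in A549 cells stably bearing an antioxidant response element-firefly luciferase construct. Inhibition of Nrf2-driven transcription was scored by luminescence after 18-24 h of compound exposure at 37 °C.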
# S2 tox = reduces viability in counter-screen for ATXN expression inhibitors; S2 cells (HEK-293 line with an ATXN2-luciferase reporter) viability, CellTiter-Fluor protease fluorescence, 24 h; Potency, µM (series often up to 56.7 µM), most hits filed as cytotoxic; 0.49% of 400,000 active; also: nearly all actives have a fitted effect of over 40% in size
# HepG2 tox-1 = HepG2 cytotoxicity, counter-screen for TGF-b inhibitors; HepG2 CAGA-GFP viability, ATP luminescence, 18 h; Potency, µM (series often up to 46.1 µM), usual class: cytotoxic; 0.76% of 410,000 active
#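 CellTiter-Glo luminescence gave cytotoxicity after 18 hours at 37 degrees C. The cells were HepG2 CAGA-GFP in 1% FBS DMEM, stimulated with 500 pg/mL TGF-beta after compound addition. %Activity was normalised to no-cell wells (complete cell-killing) and DMSO (no toxicity), and curves were fitted and classified.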
# A549 tox = kills or reduces viability of A549 cells in Nrf2 counter-screen | Potency, µM (doses to about 46 µM), hits mostly inhibitors | A549 ARE-Fluc cells, CellTiter-Fluor viability, 18-24 h | 0.16% of 390,000 active | AID 504648
#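 A549 ARE_Fluc cells in 5% FBS OPTI-MEM were exposed to compounds in concentration-response for 18-24 h at 37 deg C. Viability was read by CellTiter-Fluor fluorescence (Ex 405/Em 525) after 30 min, before the luciferase read.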
# TGFb SMAD3 inh = TGF-b pathway inhibition; HepG2 CAGA-GFP TGF-b/SMAD3 reporter, GFP fluorescence, 18 h; TGF-beta stimulated, 500 pg/mL final; Potency, µM (top dose mostly 46.1 µM), hits mostly inhibitors; 1.2% of 410,000 active; AID 588855; also: nearly all actives have a fitted effect of over 65% in size
#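 HEPG2 CAGA-GFP reporter cells (1000/well, DMEM with 1% FBS) received compounds, then recombinant TGF-beta at 500 pg/mL final for 18 hours at 37 degrees C. Per-cell GFP summed per well was normalised to unstimulated and stimulated DMSO controls before curve fitting.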
# TGFb confirm = TGF-b pathway inhibition, cherry-pick retest; shares compounds with TGFb SMAD3 inh; HepG2 CAGA-GFP TGF-b reporter, GFP fluorescence, 18 h; cells stimulated with TGF-beta, 500 pg/mL; Potency, µM (highest dose often 46.1 µM), hits mostly inhibitors; 63% of 1,600 active; AID 720534; also: nearly all actives have a fitted effect of over 65% in size
# HepG2 tox-2 = counter-screen for TGF-b inhibitors: cytotoxicity in HepG2 cells; shares compounds with TGFb SMAD3 inh; HepG2 CAGA-GFP viability, ATP luminescence, 18 h; cells stimulated with TGF-beta, 500 pg/mL; Potency, µM (doses to about 46.1 µM), most hits filed as inhibitors; 27% of 1,600 active; AID 720535; also: nearly all actives have a fitted effect of over 70% in size
# CCL64 TGFb inh = TGF-b inhibition, CCL64 orthogonal assay; shares compounds with TGFb SMAD3 inh; CCL64 CAGA-GFP reporter, TGF-b stimulated, GFP fluorescence, 18 h; Potency, µM (series often up to 46.1 µM), most hits filed as inhibitors; 41% of 1,600 active; AID 720536; also: nearly all actives have a fitted effect of over 65% in size
# COP TGFb inh = TGF-b inhibition validated with COP promoter; Potency, µM (highest dose often 46.1 µM), most hits filed as inhibitors; HepG2 COP-GFP TGF-b reporter, GFP fluorescence, 18 h; cells stimulated by added recombinant TGF-beta; 3% of 1,600 active; shares compounds with TGFb SMAD3 inh; AID 720537; also: nearly all actives have a fitted effect of over 70% in size
# Hits are given with their value; . = inactive; ? = inconclusive; / = no result given. Calls follow the shape of the dose curve; as a rule, active = well fitted curve in the direction sought with a large enough effect; inconclusive = small, poorly fitted or top-dose-only effect, or another doubt; inactive = no such curve, though single readings can be large; an effect the other way counts as inactive or inconclusive.
SMILES,ATXN2 expr inh,Nrf2 inh,S2 tox,HepG2 tox-1,A549 tox,TGFb SMAD3 inh,TGFb confirm,HepG2 tox-2,CCL64 TGFb inh,COP TGFb inh
Cc1cccc(C)c1N(CC(=O)Nc1cc(Cl)ccc1Oc1ccccc1)S(C)(=O)=O,.,?,.,.,.,?,?,.,.,.
CCc1ccc(NC(=S)/N=C(\N)Nc2nc(C)c3cc(CC)ccc3n2)cc1,.,.,?,.,.,?,/,/,/,/
C[C@]12c3[nH]c4cc(-c5ccco5)ccc4c3CCN1C(=O)[C@@H](CC(=O)NCC13CC4CC(CC(C4)C1)C3)C[C@@H]2C(=O)N1CCOCC1,?,23.1µM,?,.,?,10µM,9.2µM,?,?,.
Cc1cc(C)cc(C(=O)NC(=S)Nc2ccc(Cc3ccncc3)cc2)c1,.,?,.,.,.,7.08µM,13µM,?,.,.
CCOc1ccc(NC(=O)CCc2nc3cccnc3n2-c2ccccc2)cc1,.,.,.,.,.,.,/,/,/,/
COc1cc(C2Nc3ccc4ccccc4c3C3=C2C(=O)CC(C)(C)C3)ccc1OC(C)C(=O)O (stereo not given),.,.,.,.,.,.,/,/,/,/
COc1ccc(OC)c(N=c2oc3cc(O)ccc3cc2C(N)=O)c1,.,.,?,.,.,.,/,/,/,/
CN1CCN(c2ccc(NC(=O)c3ccc([N+](=O)[O-])o3)cc2Cl)CC1,.,?,20µM,.,.,10µM,8.2µM,16.4µM,23.1µM,.
CN(C)c1ccc(CN(Cc2ccco2)C(=O)c2ccco2)cc1,.,.,.,.,.,.,/,/,/,/
Cc1ccc(-c2csc(NC(=O)CCNC(=O)c3ccc(Cl)cc3)n2)cc1,?,.,?,.,.,?,.,.,?,.
c1ccc2oc(CCc3nc4ccccc4o3)nc2c1,.,.,.,.,.,.,/,/,/,/
O=C(c1[nH]nc2c1CCc1ccccc1-2)N1CCN(Cc2ccc3c(c2)OCO3)CC1,.,15µM,.,.,.,11µM,12µM,?,?,.
Cc1ccccc1CSc1cn(CCNC(=O)c2cccs2)c2ccccc12,?,?,?,.,.,?,/,/,/,/
CC(C)c1ccc(S(=O)(=O)Nc2ccc(SC(F)F)cc2)cc1,.,.,?,.,.,?,/,/,/,/
Cc1nn(C)c2c1c(-c1ccccc1)cc(=O)n2C(C)C(=O)NCCc1ccc(Cl)cc1 (stereo not given),?,?,?,.,.,?,/,/,/,/
COc1cccc(NC(=O)C(NCCC(C)C)c2ccccc2)c1 (stereo not given),.,.,.,.,.,13µM,?,.,.,.
O=C(NC(=O)c1cccc(F)c1)Nc1ccc(-c2cc(C(F)(F)F)nn2-c2ccccc2)cc1,.,.,.,.,.,.,/,/,/,/
CCCCOc1ccc(CSCCNC(=S)Nc2ccccc2)cc1,.,.,?,.,?,7.9µM,?,.,.,.
O=C(NCCCN1CCCC1=O)C(=O)NCC1OCCCN1S(=O)(=O)c1ccccc1 (stereo not given),/,/,.,.,/,.,/,/,/,/
OC(COc1ccccc1F)CN1CCC(Cc2ccccc2)CC1 (stereo not given),.,.,.,.,.,.,/,/,/,/
COc1ccc2nc(NC(=O)c3ccc([N+](=O)[O-])o3)sc2c1,.,?,?,.,.,8.9µM,2.3µM,21µM,12µM,.
CC(C)c1ccc(NC(=O)CSC2=Nc3ccccc3C3=NC(CC(=O)NCc4ccc(F)cc4)C(=O)N23)cc1 (stereo not given),/,/,/,.,.,.,/,/,/,/
COC(=O)COc1ccc(S(=O)(=O)Nc2ccc(C(N)=O)cc2)cc1Cl,.,.,.,.,.,.,/,/,/,/
CCOc1ccc(Cl)cc1-c1cc(C(=O)NCc2cc(C(F)(F)F)cc(C(F)(F)F)c2)[nH]n1,?,/,?,.,/,16µM,16µM,?,?,.
COCc1cc(S(=O)c2ccc(Cl)cc2)nc(C)n1 (stereo not given),.,.,?,.,.,?,?,?,7.3µM,.
SMILES,ATXN2 expr inh,Nrf2 inh,S2 tox,HepG2 tox-1,A549 tox,TGFb SMAD3 inh,TGFb confirm,HepG2 tox-2,CCL64 TGFb inh,COP TGFb inh
CC(C)(C)NC(=O)C[C@H]1C[C@H](C(=O)N2CCCCC2)[C@@]2(C)c3[nH]c4ccc(Cl)cc4c3CCN2C1=O,.,16.4µM,?,.,?,?,?,.,.,.
COc1ccc(OC)c(NC(=O)COC(=O)CC2CCCCC2)c1,.,.,.,.,.,.,/,/,/,/
NC(=O)c1cccc(-c2cnc(N)c(C(=O)c3cccnc3)n2)c1,.,?,?,.,?,10µM,4.6µM,16µM,.,.
O=C(Oc1c(CN2CCOCC2)cc(Cl)c2cccnc12)c1ccccc1,8.9µM,?,11µM,2.8µM,.,2.8µM,.,?,?,.
COc1cc2c(c(Br)c1N)-c1cc(Br)c(N)cc1C2=O,/,/,.,.,/,?,0.58µM,0.58µM,.,.
CCNc1nc(N)c(C(=O)c2ccc(Cl)s2)s1,.,?,.,.,.,12.6µM,6.51µM,?,?,.
